{"source": "PubChem BioAssay (EPA / NIEHS)", "note": "Values joined by “and” are separate entries in the source; they are usually repeats but may differ in a detail not shown here. Identical values can stand only once. Where a structure was tested more than once in an assay, its records may differ in their call. Active and inactive are the calls of the source. The calls were made as follows: active = hit-call score of the fitted dose curve at least 0.9, where 1 is the maximum; inactive = score below 0.9."}
{"assay": "CCTE_Shafer_MEA_acute_synchrony_index: CCTE's Neural Acute Assay for Synchrony, Shafer Lab (AID 2284027);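 also: fitted for loss of signal so actives lower synchrony relative to DMSO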", "description": "CCTE_Shafer_MEA_acute assay is conducted using Axion Biosystems 48 well microelectrode array (MEA) plates and Maestro recording system. Each well of the MEA plate contains a grid of 16 microelectrodes embedded in the culture surface. Electrically active cells, such as neurons, can be cultured over the electrodes, and electrical activity in these cells can be recorded extracellularly. The spontaneous firing of neurons is captured from each electrode on a microsecond timescale providing both temporally and spatially precise data. […] The CCTE_Shafer_MEA_acute assay uses primary cultures of rat cortical neurons. As these cultures mature over time, neural networks develop functional activity and form cohesive networks in which electrical activity can be highly coordinated. Baseline 40-minute recordings are made on days post-plating 13 or 15, followed by a secondary 40-minute recording after chemical exposure.CCTE_Shafer_MEA_acute_synchrony_index is a component of the CCTE_Shafer_MEA_acute assay. It measures the synchrony of the neural network as a unitless measure between 0 (low synchrony) to 1 (high synchrony) during a recording in a microelectrode array (MEA) using Axion Biosystems Maestro 768 channel amplifier with the AxIS adaptive spike detector. The recordings before and after chemical treatment are used to calculate a percent change in the synchrony index in each well.Data from the assay component CCTE_Shafer_MEA_acute_synchrony_index was analyzed into 1 assay endpoint. This assay endpoint, CCTE_Shafer_MEA_acute_synchrony_index, was analyzed in the negative analysis fitting direction relative to DMSO as the negative control and baseline of activity. Using a type of functional reporter, gain or loss-of-signal activity can be used to understand electrical activity.\nSpontaneous activity in the cortical cultures was recorded using an Axion Biosystems Maestro 768 channel amplifier and Axion Integrated Studios (AxIS) v1.8 (or later) software. The amplifier recorded from all channels simultaneously (gain = 1200 x; sampling rate = 12.5 kHz/channel): raw signals were filtered with a Butterworth band-pass filter (300-5000 Hz), which filters out slower local field potentials leaving only fast potentials, i.e., \"spikes\", arising from extracellular currents associated with action potentials (Pine 2006; Wheeler and Nam 2011). On-line spike detection of filtered signals was conducted with the AxIS adaptive spike detector, using a threshold of 8x the root mean squared (rms) noise on each channel. Any electrodes with rms noise levels greater than 5 uV were grounded (e.g., no data were recorded). Once grounded, an electrode was grounded for the duration of the experiment. All recordings were conducted at 37 C. Wells were deemed usable if on the day of the exposure >/= 10 electrodes were active (defined as >/= 5 spikes/min). On DIV 13 or 15, a minimum of three wells from one cortical culture preparation were treated with each compound (0.03-40 uM). Prior to recording baseline activity, each mwMEA plate was placed in the Maestro at 37 C and allowed to sit for 20 min while firing rates stabilized. Baseline activity (40 min) was recorded before the addition of each compound. An additional 40 min of spontaneous activity was recorded in the presence of each compound. Changes in network parameters relative to baseline were assessed following compound treatment."}
{"compound": "CCc1cccc(C)c1N(C(=O)CCl)C(C)COC", "note": "(stereo not given)", "AC50": "8.13 µM (active)"}
{"compound": "CCOP(=O)(NC(C)C)Oc1ccc(SC)c(C)c1", "note": "(stereo not given)", "outcome": "inactive"}
{"compound": "COP(=O)(NC(C)=O)SC", "note": "(stereo not given)", "outcome": "inactive", "AC50": "0.804 µM (active)"}
{"compound": "CSC1=N[C@@](C)(c2ccccc2)C(=O)N1Nc1ccccc1", "AC50": "20 µM (active) and 22.8 µM (active)"}
{"compound": "CN(C)NC(=O)CCC(=O)O", "outcome": "inactive"}
{"compound": "C[Si](Cn1cncn1)(c1ccc(F)cc1)c1ccc(F)cc1", "AC50": "4.26 µM (active)"}
{"compound": "COc1cc(OC)nc(Sc2cccc(Cl)c2C(=O)O)n1", "outcome": "inactive"}
{"compound": "CCCOCC(=Nc1ccc(Cl)cc1C(F)(F)F)n1ccnc1", "AC50": "2.69 µM (active)"}
{"compound": "CCOC(=O)CC(SP(=O)(OC)OC)C(=O)OCC", "note": "(stereo not given)", "outcome": "inactive"}
{"compound": "CC(C)=CC1C(C(=O)OCN2C(=O)C3=C(CCCC3)C2=O)C1(C)C", "note": "(stereo not given)", "AC50": "25.1 µM (active)"}
{"compound": "CCOP(=S)(OCC)Oc1ccc2c(C)c(Cl)c(=O)oc2c1", "AC50": "6.95 µM (active)"}
{"compound": "CN(C)[C@@H]1C(=O)C(C(N)=O)=C(O)[C@@]2(O)C(=O)C3=C(O)c4c(O)cccc4[C@@](C)(O)[C@H]3[C@H](O)[C@@H]12", "outcome": "inactive"}
{"compound": "CC(=NC#N)N(C)Cc1ccc(Cl)nc1", "outcome": "inactive"}
{"compound": "CN1COCN(Cc2cnc(Cl)s2)C1=N[N+](=O)[O-]", "outcome": "inactive"}
{"compound": "FC(F)C(F)(F)OCC(Cn1cncn1)c1ccc(Cl)cc1Cl", "note": "(stereo not given)", "outcome": "inactive"}
{"compound": "CCOP(=S)(OCC)SCCSCC", "outcome": "inactive"}
{"compound": "CON=C(C(=O)OC)c1ccccc1CON=C(C)c1cccc(C(F)(F)F)c1", "AC50": "2.25 µM (active)"}
{"compound": "CCOP(=S)(Oc1cnc(C(C)(C)C)nc1)OC(C)C", "note": "(stereo not given)", "AC50": "31 µM (active)"}
{"compound": "N#CSCSC#N", "AC50": "28.4 µM (active)"}
{"compound": "COP(=O)(OC)C(O)C(Cl)(Cl)Cl", "note": "(stereo not given)", "outcome": "inactive"}
{"compound": "CNC(=O)ON=C(SC)C(=O)N(C)C", "outcome": "inactive"}
{"compound": "CC(C)[C@H](C(=O)O[C@H](C#N)c1cccc(Oc2ccccc2)c1)c1ccc(Cl)cc1", "AC50": "1.01 µM (active)"}
{"compound": "CCc1cnc(C2=NC(C)(C(C)C)C(=O)N2)c(C(=O)O)c1", "note": "(stereo not given)", "outcome": "inactive"}
{"compound": "C=C(C)[C@H]1Cc2c(ccc3c2O[C@@H]2COc4cc(OC)c(OC)cc4[C@@H]2C3=O)O1", "AC50": "20 µM (active)"}
{"compound": "Nc1c(Cl)cc([N+](=O)[O-])cc1Cl", "AC50": "32.8 µM (active)"}
{"compound": "Cc1ccn2nc(S(=O)(=O)Nc3c(F)cccc3F)nc2n1", "outcome": "inactive"}
{"compound": "O=[N+]([O-])c1cc(C(F)(F)F)c(Cl)c([N+](=O)[O-])c1Nc1ncc(C(F)(F)F)cc1Cl", "AC50": "0.481 µM (active)"}
{"compound": "C#CCC1=C(C)C(OC(=O)C2C(C=C(C)C)C2(C)C)CC1=O", "note": "(stereo not given)", "AC50": "17.8 µM (active)"}
{"compound": "O=C(O)c1cc(Oc2ccc(C(F)(F)F)cc2Cl)ccc1[N+](=O)[O-]", "outcome": "inactive"}
{"compound": "CC1=NNC(=O)N(/N=C/c2cccnc2)C1", "outcome": "inactive"}
{"compound": "C[N+]1(C)CCCCC1", "outcome": "inactive"}
{"compound": "CC(C)N(C(=O)SCC(Cl)=C(Cl)Cl)C(C)C", "AC50": "20 µM (active) and 19 µM (active)"}
{"compound": "CC(COc1ccc(Oc2ccccc2)cc1)Oc1ccccn1", "note": "(stereo not given)", "AC50": "20 µM (active)"}
{"compound": "CC[C@H](C)[C@H]1O[C@]2(C=C[C@@H]1C)C[C@@H]1C[C@@H](C/C=C(\\C)[C@@H](O[C@H]3C[C@H](OC)[C@@H](O[C@H]4C[C@H](OC)[C@@H](NC)[C@H](C)O4)[C@H](C)O3)[C@@H](C)/C=C/C=C3\\CO[C@@H]4[C@H](O)C(C)=C[C@@H](C(=O)O1)[C@]34O)O2", "AC50": "37.6 nM (active) and 751 nM (active)"}
